Among the targets are RBM38; RBMY1E; RBM45; RDH8; RET; RGS9; RNPC3; RPL19; RPS28; RPS27; RPL27; RPS6KA5; RTTN; RYR2; SASH1; SASH3; SCAF4; SC5DL.
Holding throughout (assay): pooled miR-30 sensor sort-seq; sequence = guide strand
Details in all cases: shRNA
Also: reference of the scale not given here.

Sequence TCGAAGTACTTCCTGAGCGAGG registered a sensor-assay potency score (higher = more potent) with RBM38 of -1.24.
With TACTGGTCATAGGTGGCCGGTG, the sensor-assay potency score (higher = more potent) in the assay with RBM38 is -1.24.
For the sequence TAACTTGAGCTACCACATGCTT, in the assay with RBMY1E, the sensor-assay potency score (higher = more potent) was -1.09.
Sequence TTTATTTTTAGGTTCAGCCAAG displayed a sensor-assay potency score (higher = more potent) in the assay with RBM45 of -0.905.
Still for that read-out and setting: under TTCTTCATCTTCAACATCTCGG stands 0.279; under TTTGAGGCAACTGTGATCCAGA, -0.334.
Consider TCGAGTCGAGCTGATGACGTTG, for which the sensor-assay potency score (higher = more potent) with RDH8 is -0.883.
TCGTCGTACACGGTCACCGGGA: the sensor-assay potency score (higher = more potent) with RET was -0.762.
TTGGGTCTCCACAACATCGCAG came in with a sensor-assay potency score (higher = more potent) with RET of -0.15.
Regarding TATCTGTCTGCTTTGTTCCTCT, in the assay with RGS9, the sensor-assay potency score (higher = more potent) is -0.0404.
Same read-out and setting: under TTGTTTCTTGACTTCATTCGGA stands 0.389.
On to TTCCTCACAATTTTGTTCCTTT, for which the sensor-assay potency score (higher = more potent) with RNPC3 came to 1.11.
As for TGTTTTTGAACACATTCCCCTT, the sensor-assay potency score (higher = more potent) with RPL19 was -1.21.
Consider TGGATCGGCTCGTGTCGTCCAT, for which the sensor-assay potency score (higher = more potent) with RPS28 is -1.14.
In the case of TGATTTTATAGCATCCTGGGCA, the sensor-assay potency score (higher = more potent) with RPS27 was -0.287.
Consider TTGTTCTTGCCTGTCTTGTATC, for which, in the assay with RPL27, the sensor-assay potency score (higher = more potent) was -1.8.
On to TAAGCCTTGCTTTTCCTCCTGT, for which, in the assay with RPS27, the sensor-assay potency score (higher = more potent) was 0.376.
Same read-out and setting: the result for TGGTGATTTTATAGCATCCTGG reads -1.63.
Take TACACTTTCACAAAAGATTTTA: in the assay with RPL27, the sensor-assay potency score (higher = more potent) is -0.949.
For the sequence TAAAGTCTTGATGATCTCCTCC, the sensor-assay potency score (higher = more potent) with RPL19 was found to be 0.336.
On the same count and under the same terms, under ATTGGCTGTACCCTTCCGCTTA stands -0.619.
For TATCTTTGATCTCTTGGCGATC, the sensor-assay potency score (higher = more potent) in the assay with RPL27 was -1.37.
On the same count and under the same terms, the result for TTTATCTTTGATCTCTTGGCGA reads -0.218; that for AGGATCTCTGAAGACATCCTTA, -1.41.
For AATTCCACGCGCACCTGCGTGC, the sensor-assay potency score (higher = more potent) in the assay with RPS28 is -0.771.
Same read-out and setting: under TTGCGGATGATGGATCGGCTCG stands -1.36.
Sequence TTCTTCACGATGACAGCTTTGC gave a sensor-assay potency score (higher = more potent) with RPL27 of -0.801.
Take TGTCCCTGAGAACCGGTCCTGC: the sensor-assay potency score (higher = more potent) with RPS28 is -1.38.
The same measure, in the same setting: under TGATGGATCGGCTCGTGTCGTC stands -1.07.
With TTCACATCCATGAAGTAGGAAT, the sensor-assay potency score (higher = more potent) in the assay with RPS27 was -1.13.
As for TTTCACATCCATGAAGTAGGAA, in the assay with RPS27, the sensor-assay potency score (higher = more potent) amounted to 0.096.
On the same count and under the same terms, the result for TTGCTTTTCCTCCTGTAGGCTG reads -0.847.
The sequence TCGCTCTGACTCCAAAAGGGTG registered a sensor-assay potency score (higher = more potent) with RPS28 of -1.7.
In the assay with RPS27, TTCTTCTTGTGTTTCCTCTTCT gave a sensor-assay potency score (higher = more potent) of 0.637.
Regarding TGAAGGAACATCCTTCTGTAAG, the sensor-assay potency score (higher = more potent) with RPS27 was -1.76.
In the assay with RPS28, TGCACTGTCCCTGAGAACCGGT registered a sensor-assay potency score (higher = more potent) of -1.07.
On to TTCCTCTTCTCCTCTTCTGGAG, for which, in the assay with RPS27, the sensor-assay potency score (higher = more potent) is -0.516.
The sequence ATTGACGACAGTTTTGTCCAAG gave a sensor-assay potency score (higher = more potent) with RPL27 of -1.31.
For the sequence TTTACATTGCGGATGATGGATC, in the assay with RPS28, the sensor-assay potency score (higher = more potent) is -1.07.
In turn, TCGGCTCGTGTCGTCCATGAAT had a sensor-assay potency score (higher = more potent) with RPS28 of -1.75.
Sequence TTTTATAGCATCCTGGGCATTT displayed a sensor-assay potency score (higher = more potent) in the assay with RPS27 of -0.741.
In the assay with RPL27, TTTAAGAGCAGGATCTCTGAAG returned a sensor-assay potency score (higher = more potent) of -0.365.
In the assay with RPS27, TCCTCTTCTCCTCTTCTGGAGA yielded a sensor-assay potency score (higher = more potent) of -1.67.
Turning to TTCACGATGACAGCTTTGCGTC, in the assay with RPL27, the sensor-assay potency score (higher = more potent) was -0.995.
TTGTGCATGGCTAAAGACCGTG: the sensor-assay potency score (higher = more potent) with RPS27 was -0.673.
Sequence TTACCTATGCCCATGTGCCTGC returned a sensor-assay potency score (higher = more potent) in the assay with RPL19 of -0.132.
Consider ATATCCACAGAGTACCTTGTGG, for which the sensor-assay potency score (higher = more potent) in the assay with RPL27 was -0.336.
Still for that read-out and setting: under TTATCTTTGATCTCTTGGCGAT stands -0.525.
As to TTTTACATTGCGGATGATGGAT, the sensor-assay potency score (higher = more potent) in the assay with RPS28 was -0.481.
For TCTCTCTTCAAACTTGACCTTG, the sensor-assay potency score (higher = more potent) with RPL27 was -0.698.
As for TTGGTGACCCTGGCCAGCTTGA, the sensor-assay potency score (higher = more potent) with RPS28 was -1.2.
The sequence TTCTCCTAGATATCTCAGCTTG showed a sensor-assay potency score (higher = more potent) in the assay with RPS6KA5 of -0.946.
For TTCTTCACTATGACTACCCAAA, the sensor-assay potency score (higher = more potent) with RTTN was -0.98.
In turn, TAGAGATTTCTGATTTTCCTGA showed a sensor-assay potency score (higher = more potent) with RTTN of 0.353.
As to TAAATCACTGTTTCCATCCAGA, in the assay with RYR2, the sensor-assay potency score (higher = more potent) was determined as 0.11.
In the case of TTTTGTACTCGGTTCCACCTGA, the sensor-assay potency score (higher = more potent) in the assay with RYR2 came to 0.606.
For TATTTTTTAGACATTCTCTTTC, the sensor-assay potency score (higher = more potent) with SASH1 was -0.235.
The sequence TTGACCATCTGTAATCAGCCTT showed a sensor-assay potency score (higher = more potent) with SASH3 of 0.123.
TGATCTGGATCACATCTCCTTT displayed a sensor-assay potency score (higher = more potent) in the assay with SASH3 of -1.14.
Same read-out and setting: under TAGCTTTTACCAAAGTTCCTGG stands -0.621.
For the sequence TTCAGGTACAATCTGAGGGGGC, the sensor-assay potency score (higher = more potent) with SASH1 is -0.224.
As to TTGTCTGAAACAGCTGAGCCAC, the sensor-assay potency score (higher = more potent) in the assay with SCAF4 was -1.31.
In the assay with SASH3, TTTTAGACTGACCTGAAACATT displayed a sensor-assay potency score (higher = more potent) of -1.36.
TTGAAGAATTAACCATTCCTGA came in with a sensor-assay potency score (higher = more potent) with SC5DL of -0.422.
ATCATCTTGCCCATCTTCCTGT returned a sensor-assay potency score (higher = more potent) with SASH3 of -0.431.
TTCTGGAATGTTATCATCCAGA displayed a sensor-assay potency score (higher = more potent) with SASH3 of -1.05.
Regarding TAATGTACAATAACTCTTGAGT, the sensor-assay potency score (higher = more potent) with SASH1 was -0.698.
Sequence TAACTCTTGAGTCTGTTACTTT had a sensor-assay potency score (higher = more potent) with SASH1 of -0.488.
Regarding TAGTCCAGCAGCAGCTCGGCGG, in the assay with SASH3, the sensor-assay potency score (higher = more potent) was -1.4.
TTTCATTAATGCATGATCGAAG registered a sensor-assay potency score (higher = more potent) in the assay with SC5DL of -0.355.
Still for that read-out and setting: the result for AAGACTAATAGCTTGTCGGAAG reads -1.
TTGAGTTGTCTGAAACAGCTGA: the sensor-assay potency score (higher = more potent) with SCAF4 stood at 0.384.
In turn, TAGGGTTTTTAGACTGACCTGA displayed a sensor-assay potency score (higher = more potent) in the assay with SASH3 of 0.692.
Sequence TATCATTATCATACCAACGTTG returned a sensor-assay potency score (higher = more potent) with SC5DL of -0.725.
Same read-out and setting: the result for TTACTATGTATCTTGACTGTAT reads 0.237.
Same read-out and setting: the result for TATATGGTAAGGTAGACTCTGA reads -0.406.
As to TACTATTTGAACTACATGCTTA, the sensor-assay potency score (higher = more potent) in the assay with SCAF4 is 0.0032.
On to TTGAAGTCTTCCAGTGTCTGGT, for which the sensor-assay potency score (higher = more potent) with SASH3 was found to be 0.225.
In the assay with SASH3, TTGGCAAAATCCTTGAAGCTGC came in with a sensor-assay potency score (higher = more potent) of -0.67.
Turning to TAGTTGTCAATTTCTGAGGTTC, in the assay with SASH1, the sensor-assay potency score (higher = more potent) was -0.0207.
Still for that read-out and setting: the result for TTGAGCTTGAGTGAGTCTGTGT reads 0.495; that for TAGCTTTCCGAGTCTTGCCGTT, -0.384.
As for TTAACCAAGATGTACAGACTTA, in the assay with SC5DL, the sensor-assay potency score (higher = more potent) was -0.113.
On the same count and under the same terms, under TTGAATGAGCCGCCAATCCTAT stands -0.95.

These data come from the OligoGym collection.
